Compounds without any hit were thinned out: in the full panel of roughly 79,000, 15% have a hit. A number with no mark means an inactive call. Calls of active or inactive are those of the source. Rule as the data show it: active = growth inhibition above about 70%; inactive = the rest.

Results on nine compounds are retold here after PubChem BioAssay (NCI).

The nature of assay [1]: NCI Yeast Anticancer Drug Screen. Data for the rad50 strain (AID 155).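 Also: 0% = growth of vehicle-only cultures of the same strain.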 The conditions noted are these: S. cerevisiae rad50 strain growth inhibition, hits give high values. In short, it runs like this:
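Readout: growth inhibition relative to vehicle-treated cultures. Compound exposure was carried out in a genetically defined yeast strain deficient in DNA damage repair.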

The nature of assay [2]: NCI Yeast Anticancer Drug Screen. Data for the mec2-1 strain (AID 157). The note with it: S. cerevisiae mec2-1 strain, hits give high values. In short, it runs like this:
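Readout is yeast growth inhibition, normalised to vehicle-treated controls, in the mec2-1 strain exposed to compound.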

Assay [3] can be described thus: NCI Yeast Anticancer Drug Screen. Data for the sgs1 mgt1 strain (AID 161).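 Also: 0% = growth of cultures given vehicle only.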 The note with it: S. cerevisiae sgs1 mgt1 strain, hits give high values. In short, it runs like this:
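Yeast cells carrying a defined DNA-repair defect were exposed to test compounds. Growth inhibition was measured relative to vehicle-treated controls.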

Assay [4] in a line: NCI Yeast Anticancer Drug Screen. Data for the cln2 rad14 strain (AID 165).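 Also: 0% = growth equal to vehicle treated cultures.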 The conditions noted are these: S. cerevisiae cln2 rad14 strain, hits give high values. In short, it runs like this: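 Relative to vehicle controls, growth inhibition of compound-treated cln2 rad14 yeast was recorded.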
Assay [5] can be described thus: NCI Yeast Anticancer Drug Screen. Data for the bub3 strain (AID 167). The note with it: S. cerevisiae bub3 mutant strain, hits give high values. In short, it runs like this: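 Readout: yeast growth inhibition, expressed relative to vehicle-only wells. The test organism is a mutant strain from a panel with lesions in DNA repair or checkpoint genes.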
Assay [6] in a line: NCI Yeast Anticancer Drug Screen. Data for the mlh1 rad18 strain (AID 175). The note with it: S. cerevisiae mlh1 rad18 strain growth inhibition, hits give high values. The procedure, abridged:
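Test agents were incubated with a yeast strain of defined genotype (DNA damage repair defect). Inhibition of growth was derived by comparison with vehicle-exposed cultures.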

Setting [7] is: at 5.0 µM (retest, dose inferred, filed as 0.5).
Where [8] appears, read: at 50.0 µM (retest, dose inferred, filed as 5.0).

Turning to `NC(=O)C(CCc1cccc2ccccc12)c1ccccc1` (configuration not stated), the growth inhibition was 6% in assay [1] (setting [7]); 14% in assay [1] (setting [8]); 98.8% (active) in assay [1] (at 50.0 µM); -10% in assay [2] (setting [7]); -6% in assay [2] (setting [8]); 94.5% (active) in assay [2] (at 50.0 µM). Moreover, the growth inhibition in assay [3] (setting [7]) was -6%; in assay [3] (setting [8]), 24%; in assay [3] (at 50.0 µM), 36.3%; in assay [4] (setting [7]), -5%; in assay [4] (setting [8]), -3%; in assay [4] (at 50.0 µM) it was 62.5%. Moreover, the growth inhibition in assay [5] (setting [7]) was -2%; in assay [5] (setting [8]), 12%; in assay [5] (at 50.0 µM), 95.8% (active); in assay [6] (setting [7]), -8%; in assay [6] (setting [8]), 14%; in assay [6] (at 50.0 µM) it was 98.4% (active).
As for `Nc1ncnc2c1ncn2C1OCC(OCc2ccccc2)C(OCc2ccccc2)C1OCc1ccccc1` (configuration not stated), the growth inhibition in assay [1] (setting [7]) was 9%; in assay [1] (setting [8]), 99% (active); in assay [1] (at 50.0 µM), 98.3% (active); in assay [2] (setting [7]), -25%; in assay [2] (setting [8]), 100% (active); in assay [2] (at 50.0 µM), 96% (active). The growth inhibition in assay [3] (setting [7]) is 13%; in assay [3] (setting [8]), 98% (active); in assay [3] (at 50.0 µM) it was 99.2% (active); in assay [4] (setting [7]) it was 6%; in assay [4] (setting [8]), 98% (active); in assay [4] (at 50.0 µM), 96.8% (active). Besides, the growth inhibition was 13% in assay [5] (setting [7]); 99% (active) in assay [5] (setting [8]); 97.5% (active) in assay [5] (at 50.0 µM); -4% in assay [6] (setting [7]); 99% (active) in assay [6] (setting [8]); 98.1% (active) in assay [6] (at 50.0 µM).
`Cc1csc2[n+]1C(=O)/C(=C\c1ccc([N+](=O)[O-])cc1)S2`: the growth inhibition in assay [1] (setting [7]) was 30%; in assay [1] (setting [8]), 74% (active); in assay [1] (at 50.0 µM), 69.6%; in assay [2] (setting [7]) it was 21%; in assay [2] (setting [8]), 71% (active); in assay [2] (at 50.0 µM) it was 56.2%. The growth inhibition in assay [3] (setting [7]) is 32%; in assay [3] (setting [8]) it was 80% (active); in assay [3] (at 50.0 µM), 50.3%; in assay [4] (setting [7]), 7%; in assay [4] (setting [8]), 67%; in assay [4] (at 50.0 µM), 57.5%. In addition, the growth inhibition in assay [5] (setting [7]) was 26%; in assay [5] (setting [8]), 76% (active); in assay [5] (at 50.0 µM), 46.9%; in assay [6] (setting [7]), 24%; in assay [6] (setting [8]), 82% (active); in assay [6] (at 50.0 µM), 78.3% (active).
Turning to `COc1ccc2c(c1)nc1cc(Cl)ccc1[n+]2C`, the growth inhibition was 8% in assay [1] (setting [7]); 97% (active) in assay [1] (setting [8]); 82.2% (active) in assay [1] (at 50.0 µM); 2% in assay [2] (setting [7]); 95% (active) in assay [2] (setting [8]); 52.5% in assay [2] (at 50.0 µM). The growth inhibition in assay [3] (setting [7]) was -5%; in assay [3] (setting [8]), 97% (active); in assay [3] (at 50.0 µM), 74.1% (active); in assay [4] (setting [7]), 0%; in assay [4] (setting [8]), 97% (active); in assay [4] (at 50.0 µM) it was 64.4%. Moreover, the growth inhibition in assay [5] (setting [7]) was 9%; in assay [5] (setting [8]) it was 93% (active); in assay [5] (at 50.0 µM), 86.3% (active); in assay [6] (setting [7]) it was 5%; in assay [6] (setting [8]), 97% (active); in assay [6] (at 50.0 µM) it was 85.3% (active).
Consider `CCC(C)OC(=S)S` (configuration not stated), for which the growth inhibition in assay [1] (setting [7]) is 4%; in assay [1] (setting [8]), 36%; in assay [1] (at 50.0 µM), 42.9%; in assay [2] (setting [7]) it was 8%; in assay [2] (setting [8]) it was 44%; in assay [2] (at 50.0 µM) it was 33.8%. Further, the growth inhibition is -7% in assay [3] (setting [7]); 26% in assay [3] (setting [8]); 74.2% (active) in assay [3] (at 50.0 µM); 1% in assay [4] (setting [7]); -4% in assay [4] (setting [8]); -20.8% in assay [4] (at 50.0 µM). For the same compound, the growth inhibition in assay [5] (setting [7]) was 3%; in assay [5] (setting [8]), 59%; in assay [5] (at 50.0 µM), 90.7% (active); in assay [6] (setting [7]) it was 15%; in assay [6] (setting [8]) it was 57%; in assay [6] (at 50.0 µM), 85% (active).
Consider `CN(C)c1nc(N(C)C)nc([N+](C)(C)C)n1`, for which the growth inhibition in assay [1] (setting [7]) is 1%; in assay [1] (setting [8]) it was -1%; in assay [1] (at 50.0 µM) it was 98.5% (active); in assay [2] (setting [7]) it was -3%; in assay [2] (setting [8]), 1%; in assay [2] (at 50.0 µM) it was 98% (active). The growth inhibition in assay [3] (setting [7]) is -1%; in assay [3] (setting [8]) it was -4%; in assay [3] (at 50.0 µM), 99.1% (active); in assay [4] (setting [7]), -3%; in assay [4] (setting [8]) it was -1%; in assay [4] (at 50.0 µM), 96.5% (active). In addition, the growth inhibition is 0% in assay [5] (setting [7]); -5% in assay [5] (setting [8]); 98% (active) in assay [5] (at 50.0 µM); -5% in assay [6] (setting [7]); -7% in assay [6] (setting [8]); 98.7% (active) in assay [6] (at 50.0 µM).
For the compound `Cc1cc(NC(=S)SCc2ccc(F)cc2)ccc1Br`, the growth inhibition is 49% in assay [1] (setting [7]); 99% (active) in assay [1] (setting [8]); 90.7% (active) in assay [1] (at 50.0 µM); 32% in assay [2] (setting [7]); 100% (active) in assay [2] (setting [8]); 92.8% (active) in assay [2] (at 50.0 µM). In addition, the growth inhibition is 58% in assay [3] (setting [7]); 100% (active) in assay [3] (setting [8]); 91.8% (active) in assay [3] (at 50.0 µM); 46% in assay [4] (setting [7]); 99% (active) in assay [4] (setting [8]); 90.7% (active) in assay [4] (at 50.0 µM). Besides, the growth inhibition is 56% in assay [5] (setting [7]); 100% (active) in assay [5] (setting [8]); 92.3% (active) in assay [5] (at 50.0 µM); 33% in assay [6] (setting [7]); 98% (active) in assay [6] (setting [8]); 91.4% (active) in assay [6] (at 50.0 µM).
With `C=CCNCCC1CCCCCC1`, the growth inhibition in assay [1] (setting [7]) was 7%; in assay [1] (setting [8]), 97% (active); in assay [1] (at 50.0 µM) it was 96.6% (active); in assay [2] (setting [7]), 6%; in assay [2] (setting [8]), 97% (active); in assay [2] (at 50.0 µM), 97.5% (active). Moreover, the growth inhibition in assay [3] (setting [7]) was 7%; in assay [3] (setting [8]), 98% (active); in assay [3] (at 50.0 µM), 49.1%; in assay [4] (setting [7]), 5%; in assay [4] (setting [8]), 96% (active); in assay [4] (at 50.0 µM), 8.8%. Besides, the growth inhibition is 7% in assay [5] (setting [7]); 97% (active) in assay [5] (setting [8]); 97.7% (active) in assay [5] (at 50.0 µM); 4% in assay [6] (setting [7]); 97% (active) in assay [6] (setting [8]); 96.5% (active) in assay [6] (at 50.0 µM).
In the case of `O=C(Oc1ccccc1)C1CCCCC1C(=O)Oc1ccccc1` (configuration not stated), the growth inhibition is -16% in assay [1] (setting [7]); -12% in assay [1] (setting [8]); 39.2% in assay [1] (at 50.0 µM); -19% in assay [2] (setting [7]); 10% in assay [2] (setting [8]); 26.4% in assay [2] (at 50.0 µM). Further, the growth inhibition in assay [3] (setting [7]) was -3%; in assay [3] (setting [8]) it was 5%; in assay [3] (at 50.0 µM), 30.4%; in assay [4] (setting [7]) it was 10%; in assay [4] (setting [8]), 33%; in assay [4] (at 50.0 µM), -2.35%. Besides, the growth inhibition was -9% in assay [5] (setting [7]); -5% in assay [5] (setting [8]); -4.5% in assay [5] (at 50.0 µM); -11% in assay [6] (setting [7]); -6% in assay [6] (setting [8]); 31.8% in assay [6] (at 50.0 µM).
